TDP1 block = blocks human tyrosyl-DNA phosphodiesterase 1 | 350,000 compounds, 0.28% hits | Q9NUW8 | recombinant TDP1, AlphaScreen DNA substrate cleavage | AID 485290 | Potency, µM (doses to about 130 µM), for inactives: top-dose activity change, negative = inhibition, usual class: inhibitors; note: % is set by controls: 0 for no effect and ±100 for the full control effect; nearly all actives have a fitted effect of over 40% in size
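Recombinant E. coli-expressed Tdp1 (1 nM) preincubated with compound 15 min at RT, then 5'-biotin/3'-phosphotyrosine-FITC DNA substrate (15 nM) added for 5 min. AlphaScreen beads (10 ug/ml) added, 10 min RT; tyrosine-FITC cleavage read as signal loss.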
G9a block = inhibitors of human histone lysine methyltransferase G9a; Q96KQ7; G9a H3K9 monomethylation, AlphaScreen, 2 h; Potency, µM (highest dose often 102 µM), without a hit: top-dose activity, negative = inhibition, hits mostly inhibitors; 350,000 compounds, 8.8% hits; note: % is set by controls: 0 for no effect and ±100 for the full control effect; nearly all actives have a fitted effect of over 75% in size
Target sequence (Q96KQ7 913-1193 limits assumed): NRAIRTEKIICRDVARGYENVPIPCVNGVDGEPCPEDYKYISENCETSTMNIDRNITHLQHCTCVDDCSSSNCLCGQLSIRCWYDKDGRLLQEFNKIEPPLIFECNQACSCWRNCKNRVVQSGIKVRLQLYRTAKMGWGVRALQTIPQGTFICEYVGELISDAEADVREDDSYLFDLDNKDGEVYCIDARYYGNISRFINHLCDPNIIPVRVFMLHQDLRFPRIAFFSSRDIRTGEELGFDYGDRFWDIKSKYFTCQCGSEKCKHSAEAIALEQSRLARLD
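AlphaScreen detection with an anti-monomethyl H3K9 antibody quantified product after a 2 h room-temperature reaction containing 500 nM biotinylated H3K9 peptide, 20 µM SAM and 20 nM enzyme, which had been preincubated 15 min with compound.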
HP1b chromo inh = blocks HP1-beta chromodomain binding to methylated histone tails; P83916; AlphaScreen HP1-beta / biotin-H3K9me3 peptide binding; Potency, µM (doses to about 114 µM), for inactives: at the highest dose activity change, negative = inhibition, actives largely listed as inhibitors; 390,000 compounds, 0.56% hits; note: nearly all actives have a fitted effect of over 70% in size
Target sequence (P83916 whole entry, looked up): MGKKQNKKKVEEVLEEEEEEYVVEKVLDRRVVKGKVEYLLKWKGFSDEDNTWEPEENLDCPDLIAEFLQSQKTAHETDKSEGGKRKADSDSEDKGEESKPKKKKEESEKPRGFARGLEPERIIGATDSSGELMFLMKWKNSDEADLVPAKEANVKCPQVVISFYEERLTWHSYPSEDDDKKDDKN
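AlphaScreen: HP1-beta (50 nM) preformed 30 min with biotin-H3(1-18)K9me3 peptide (50 nM) in PBS pH 7.4, 0.01% Tween-20. Compound added for 30 min at RT, then streptavidin donor/nickel chelate acceptor beads (10 ug/mL) for 30 min.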
BAZ2B block = inhibitors of human BAZ2B bromodomain | AlphaScreen BAZ2B-H3K14Ac peptide displacement | Q9UIF8 | 360,000 compounds, 4.4% hits | AID 504333 | Potency, µM (series often up to 114 µM), for inactives: at the highest dose activity change, negative = inhibition, actives largely listed as inhibitors; note: % is set by controls: 0 for no effect and ±100 for the full control effect; nearly all actives have a fitted effect of over 60% in size
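Protein-peptide AlphaScreen: BAZ2B 50 nM, b-H3K14Ac 50 nM, 1x PBS pH 7.4 + 0.01% Tween-20. Preincubation 30 min RT; cpd 30 min RT (top 110 uM); beads 20 min RT, light-protected.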
JMJD2A Tudor = blocks the human JMJD2A Tudor domain; O75164; AlphaScreen JMJD2A-Tudor / H3K4me3 peptide binding; Potency, µM (highest dose often 114 µM), for inactives: at the top dose activity change, negative = inhibition, actives largely listed as inhibitors; 390,000 compounds, 4.4% hits; AID 504339; note: % is set by controls: 0 for no effect and ±100 for the full control effect; nearly all actives have a fitted effect of over 50% in size
Sfp PPTase inh = Sfp phosphopantetheinyl transferase inhibition; Q9F4F7; Biochemical Sfp PPTase activity, qHTS; Potency, µM, for the others: largest response in the series, negative = inhibition, usual class: inhibitors; 310,000 compounds, 3.5% hits;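 note: the enzyme is Sfp with the accession as filed and its product quenches rhodamine fluorescence; 0% = enzyme reaction without inhibitor and -100% = no enzyme wells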
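Fluorescence-quenching assay with 15 nM Sfp, 5 uM rhodamine-CoA and 12.5 uM BHQ-2-labelled ybbR peptide in pH 7.6 Hepes/MgCl2 buffer. Enzyme was pre-incubated with compound for 15 min at room temperature. Rate was taken from the 30-min fluorescence change (525/598 nm).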
* = called active by the depositor; u = inconclusive; x = not tested or not shown; ! = a repeat was not active; [ ] = remark or other dose. This is a sample that favours compounds with a hit; in the whole collection about 12% have one here. Calls come from the whole dose curve; as a rule, active = well fitted curve in the direction sought with a large enough effect; inconclusive = small, poorly fitted or top-dose-only effect, or another doubt; inactive = no such curve, though single readings can be large; an effect the other way counts as inactive or inconclusive. Potency is the fitted concentration of half-maximal effect.

SMILES	TDP1 block	G9a block	HP1b chromo inh	BAZ2B block	JMJD2A Tudor	Sfp PPTase inh
COc1cccc(/C=C2\SC(=S)N(C(C(=O)O)c3ccccc3)C2=O)c1OC (stereo not given)	1%	u	u	u	u	79µM*
Cc1cnc(CNc2cc(-c3ccc4c(c3)OCO4)ncn2)cn1	x	u	x	x	x	7%
CNc1ccc(Cl)nn1	-1%	20%[12.7 µM]	19%	-8%	-1%	14%
COC(=O)C1(CCSC)NC(c2ccc(O)c(OC)c2)C2C(=O)N(c3ccc(C)cc3)C(=O)C21 (stereo not given)	0%	-3%	32%	-5%	-13%	10%
Cc1cccc(NC(=S)NNC(=O)c2ccco2)c1	11%	-9%[12.7 µM]	2%	-6%	-18%	0%
O=c1cc(/N=C/c2coc3cc(Br)ccc3c2=O)[nH]c(=S)[nH]1	5%	-44%	9%	u	-25%	14%
COc1ccc2c(c1)O[C@@H](c1cccc(C(F)(F)F)c1)[C@H](OC(=O)NCc1ccc3c(c1)OCO3)C2=O	3%	x	x	x	x	1%
C/C(=N\Nc1nc2ccccc2s1)c1ccc(Br)s1	x	35µM*	-11%	u	u	9%
CCn1c(-c2cc(Br)ccc2O)n[nH]c1=S	x	x	21%	x	13µM*	x
CCCCN(C(=O)c1cccc(-n2cccc2)c1)c1c(N)n(CCC)c(=O)[nH]c1=O	50µM*	4%[0.501 µM]	79µM*	45µM*	14µM*	x
Cn1c(SCC(N)=O)nc2c([nH]c3ccccc32)c1=O	4%	-1%[59 µM]	17%[57 µM]	1%	-14%	x
Cc1ccc(S(=O)(=O)N2CCN(C(=O)CSc3nnc(C)c(=O)[nH]3)CC2)cc1	-1%	56µM*	46%	2%	-20%	-11%
Cc1nnc(N2C(=O)C(=O)/C(=C(/O)c3ccc4c(c3)OCCO4)C2c2ccc(F)cc2)s1 (stereo not given)	5%	45µM*	80%	-25%[57.1 µM]	-18%	2%
Clc1cccc(-c2nnc3sc(-c4ccc5c(c4)OCO5)nn23)c1	0%	10µM*	x	-4%	x	32µM*
Cc1ccc2cc(CN(Cc3ccc4c(c3)OCO4)Cc3nnnn3Cc3ccco3)c(=O)[nH]c2c1C	6%	11µM*	17%	-9%	-32%	22µM*
CN(C)CCCN(C(=O)c1ccc(S(=O)(=O)N2CCOCC2)cc1)c1nc2cc3c(cc2s1)OCO3	5%	x	39%	-14%	-12%	-6%
COc1ccc(OC)c(S(=O)(=O)NCC(c2ccco2)N2CCc3ccccc32)c1 (stereo not given)	-12%[0.505 µM]	50µM*	-34%	u	u	x
Cc1cc([N+](=O)[O-])nn1CC(=O)NCCCN1CCOCC1	-5%	-10%	20%	10%	-7%	22%
O=C(c1ccccc1)N(Cc1ccco1)Cc1cccs1	5%	-4%[59 µM]	23%	-6%	-12%	x
COc1ccc(Cc2nnc(SCC(=O)Nc3ccc(N4CCOCC4)cc3)n2C)cc1	x	13%	-4%	-1%	-9%	13%
O=C(CSc1nc2ccccc2s1)Nc1ccc(N2CCOCC2)c(Cl)c1	4%	7.1µM*	23%	4%	-22%	-11%
CC(=O)Nc1ccc(Nc2nc(-c3c(C)nc4ccccn34)cs2)cc1	x	x	34%	x	79µM*	x
CCCOc1ccc(C(=O)CCNC(Cc2c[nH]c3ccccc23)C(=O)O)cc1 (stereo not given)	x	7.9µM*	44%	-20%	-8%	u
Cc1oc(-c2ccc3ccccc3c2)nc1CN(C)C(C)c1ccncn1 (stereo not given)	0%	u	-6%	-30%	u	22µM*
O=C(O)c1ccccc1C(=O)NNc1ccc(F)cc1F	7%	50µM*	22%	-12%	-24%	1%
